We go through 16 compounds from PubChem BioAssay (NCI).

Test in all cases: NCI-60 one-dose screen, 48 h (100 = growth as untreated, 0 = no growth, -100 = all killed)
Common to all, as to conditions: 10 µM unless noted

Assay [1] deals with MOLT-4 leukemia.
Assay [2] has as its system SR leukemia.
In assay [3] the test system is RPMI-8226 leukemia.
Assay [4] deals with OVCAR-8 ovarian.
Assay [5] deals with OVCAR-5 ovarian.
The test system of assay [6] is OVCAR-4 ovarian.
The test system of assay [7] is SK-OV-3 ovarian.
Assay [8] concerns IGROV1 ovarian.
For assay [9], the system named is OVCAR-3 ovarian.
Assay [10] deals with NCI/ADR-RES ovarian.
The test system of assay [11] is T-47D breast.
Assay [12] relates to BT-549 breast.
Assay [13] has as its system MDA-MB-435 melanoma.
Assay [14] has as its system SW-620 colon.
In assay [15] the test system is MCF7 breast.
In assay [16] the test system is HCT-116 colon.
Assay [17] deals with HCC-2998 colon.
Assay [18] deals with KM12 colon.
The test system of assay [19] is HS 578T breast.

Several values for one entry are separate records, joined by “and”; a condition that tells them apart may be missing. Equal values may be shown once. Compounds without any hit were thinned out: in the full panel of roughly 83,000, 20% have a hit.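 Plates (96-well) were seeded with cells, treated with compound at one concentration, and incubated for 48 hours before percent growth was determined.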 Values without a mark were called inactive. Activity calls are given as the source filed them. The calls were made as follows: active = growth percent below 10; inactive = the rest.

For `CO[C@@H]([CH2][Hg][O]C(=O)c1ccccc1)[C@@H]([CH2][Hg][O]C(=O)c1ccccc1)OC`, the growth is 27.4% in assay [1]; 50.2% in assay [2]; 92.2% in [3]; 83.8% in assay [4]; 111% in assay [5]; 93.8% in assay [6]. The growth in [7] is 73.2%; in [8] it was 96.4%; in assay [9], -92.8% (active); in assay [10] it was 105%; in assay [11], 87.7%; in assay [12] it was 110%. Also, the growth was 104% in [13]; 66.1% in assay [14]; 46.4% in assay [15]; -60.5% (active) in [16]; 118% in [17]; 101% in assay [18].

As to `O=[N+]([O-])c1ccc2scc3c4ccccc4nc-3c2c1`, the growth in [1] was -11.7% (active); in assay [2], 15.9%; in assay [3], -29.5% (active); in [4] it was -62.3% (active); in assay [5], -77.1% (active); in assay [6], -88.5% (active). For the same compound, the growth was 45.8% in assay [7]; -59% (active) in assay [8]; -99% (active) in assay [9]; 10.7% in [10]; -24.3% (active) in assay [11]; 22.7% in [12]. Moreover, the growth is -2.05% (active) in assay [13]; -76.4% (active) in assay [14]; -64.6% (active) in [15]; -98.7% (active) in assay [16]; 95.7% in assay [17]; 1.98% (active) in assay [18].

For `CCCN1C(=O)NC(=O)C(CC)(N2C(=O)c3c(F)c(F)c(F)c(F)c3C2=O)C1=O` (stereo not drawn), the growth in assay [1] is -79.6% (active); in assay [2], -76.5% (active); in [3], -30% (active); in assay [4], -56.7% (active); in assay [5], -88.1% (active); in assay [6], -43.1% (active). In addition, the growth is -25.4% (active) in [7]; -77.9% (active) in assay [8]; -96.4% (active) in assay [9]; -28.5% (active) in [10]; -52.3% (active) in [11]; -78.8% (active) in [12]. For the same compound, the growth in [13] is -60.3% (active); in assay [14] it was -92.9% (active); in assay [15], -76.5% (active); in [16], -78.2% (active); in [17], -87% (active).

Take `CNC(=O)CCl`: the growth was 118% in assay [1]; 109% in assay [2]; 106% in [3]; 105% in [4]; 107% in assay [5]; 101% in assay [6]. Moreover, the growth is 102% in [7]; 107% in assay [8]; 113% in assay [9]; 104% in assay [19]; 103% in [10]; 101% in assay [12]. The growth was 101% in assay [13]; 107% in [14]; 98.2% in assay [15]; 99.6% in [16]; 95.1% in [17]; 108% in assay [18].

For the compound `Cc1ccccc1-n1c(/C=C\c2ccccn2)nc2ccccc2c1=O`, the growth in [1] was 32.7%; in [2] it was -5.07% (active); in [3], 2.88% (active); in [4], 71%; in assay [5], 106%; in assay [6], 67.6%. In addition, the growth in assay [7] was 86.6%; in assay [8] it was 67.1%; in assay [9] it was 50.3%; in assay [19], 44.2%; in assay [10], -19.9% (active); in assay [11] it was 49.1%. For the same compound, the growth is 66.5% in assay [13]; 68.9% in [14]; 66.9% in assay [15]; 44% in assay [16]; 38.2% in assay [17].

For `c1ccc2c(c1)O[As](O[As]1Oc3ccccc3O1)O2`, the growth in [1] is 19.2%; in assay [2] it was 2.68% (active); in assay [3], -14.9% (active); in [4], 23.3%; in assay [5] it was 40.6%; in assay [6], 40.3%. In addition, the growth is 75.6% in assay [7]; 6.22% (active) in assay [8]; 14.2% in [9]; 50.1% in assay [10]; 14.3% in assay [11]; 17.6% in [12]. Also, the growth was 41.2% in [13]; 25.5% in assay [14]; 12.7% in [15]; 43.1% in assay [16]; 65.8% in assay [17]; 69.8% in assay [18].

In the case of `O=C(NC1=NCC[Se]1)c1ccccc1O`, the growth in [1] was 30.3%; in assay [2], 19%; in [3], 64.8%; in assay [4], 47.4%; in assay [5], 53.3%; in assay [6], 71.1%. For the same compound, the growth in [7] is 135%; in assay [8], -8.34% (active); in assay [9] it was 69.8%; in assay [10], 21.5%; in assay [11], 79.4%; in [12], 82.1%. Also, the growth in assay [13] is 48.3%; in assay [14], 72.9%; in [15] it was 51.4%; in [16], 20.3%; in assay [17], 90%; in assay [18] it was 71.5%.

As for `COC12CC3(C)C(C4=CC(=O)OC4)CCC3(O)C3CCC4=CC(=O)CCC4(CO1)C32` (stereo not drawn), the growth in assay [1] is 119%; in assay [2] it was 117%; in assay [3], 118%; in [4] it was 99.9%; in assay [5] it was 99.5%; in [6], 105%. The growth in assay [7] was 117%; in assay [8], 98.6%; in assay [9], 118%; in [19], 103%; in [10] it was 113%; in assay [11], 116%. Further, the growth is 106% in assay [13]; 105% in assay [14]; 98.1% in assay [15]; 101% in assay [16]; 131% in [17]; 114% in assay [18].

On to `CCC(=O)C(CC(C)[N+](C)(C)C)(c1ccccc1)c1ccccc1` (stereo not drawn), for which the growth in assay [1] is 104%; in assay [2], 101%; in assay [3], 109%; in assay [4], 99.8%; in [5], 96.8%; in assay [6], 110%. The growth in assay [7] is 96.6%; in assay [8] it was 101%; in assay [9], 70.6%; in [19] it was 107%; in [10], 102%; in [12] it was 67.5%. Besides, the growth in assay [13] is 104%; in assay [14] it was 104%; in assay [15], 90.7%; in [16], 93.6%; in assay [17], 102%; in assay [18], 107%.

For the compound `CC[C@H](C)[C@H](NC(=O)C12CC(NC)(C1)C2)C(=O)N(C)[C@H](C[C@@H](OC(C)=O)c1nc(C(=O)N[C@@H](Cc2ccccc2)C[C@H](C)C(=O)OC)cs1)C(C)C`, the growth in [1] is 8.66% (active); in assay [2], -2.59% (active); in assay [3] it was 26.3%; in assay [4] it was 17.5%; in assay [5], 52.7%; in assay [6], 50.3%. The growth in [7] is 39.6%; in [8], 29.7%; in [9] it was -14.1% (active); in assay [10] it was 68.9%; in assay [11], 51.9%; in assay [12], -22.4% (active). The growth in [13] was -17.5% (active); in assay [14] it was 39.5%; in assay [15], 15%; in assay [16], 1.15% (active); in [17], 8.1% (active); in [18] it was 6.78% (active).

In the case of `CCCC1CCCCC12C(=O)NC(=O)NC2=O` (stereo not drawn), the growth was 110% and 97.1% in assay [1]; 91.8% in [2]; 95.9% in assay [3]; 107% and 103% in [4]; 97.8% and 107% in [5]; 94.1% and 104% in [6]. For the same compound, the growth in assay [7] is 94.7% and 106%; in assay [8], 111%; in [9], 106% and 105%; in assay [10] it was 99.6% and 104%; in assay [11], 93.2% and 87.8%; in assay [12], 112% and 98.9%. Further, the growth in assay [13] was 99.1% and 108%; in assay [14] it was 94.9% and 106%; in [15], 98.6% and 99.9%; in assay [16] it was 109% and 94.4%; in [17] it was 103% and 96.6%; in assay [18] it was 98.1% and 107%.

With `O=C(O)C(F)F`, the growth was 102% in [1]; 109% in assay [2]; 114% in [3]; 105% in assay [4]; 106% in assay [5]; 112% in assay [6]. Also, the growth in assay [7] is 98.5%; in assay [8], 114%; in assay [9], 115%; in assay [10] it was 113%; in assay [11], 96.6%; in [12], 117%. For the same compound, the growth is 102% in assay [13]; 90.4% in [14]; 97.1% in [15]; 107% in assay [16]; 123% in [17]; 103% in [18].

`N#CCN(CC#N)[N+](=O)[O-]`: the growth in assay [1] is 114%; in assay [2], 100%; in [3] it was 97.2%; in assay [4], 109%; in assay [5], 103%; in assay [6], 111%. In addition, the growth in [7] was 104%; in assay [8] it was 121%; in assay [9], 108%; in [19], 89.5%; in assay [10], 110%; in assay [11] it was 92.2%. For the same compound, the growth in [13] was 108%; in assay [14], 101%; in assay [15], 93.3%; in assay [16], 96.8%; in assay [17], 115%; in assay [18], 112%.

For `OCCNC1CCCCC1`, the growth is 89.2% in assay [1]; 94.2% in assay [2]; 108% in [3]; 112% in assay [4]; 98% in [5]; 111% in [6]. The growth in assay [7] is 105%; in assay [8], 111%; in assay [19], 108%; in [10], 115%; in [11] it was 98.4%; in assay [12], 113%. For the same compound, the growth in [13] was 106%; in [14], 108%; in assay [15], 101%; in [16], 94.3%; in [18], 107%.

Turning to `O=C(NCCCN1CC1)Nc1cccc2ccccc12`, the growth was 103% and 83.7% in assay [1]; 102% and 87.1% in assay [2]; 100% and 88.4% in [3]; 80.1% and 79.3% in [4]; 105% and 113% in assay [5]; 105% and 114% in [6]. Further, the growth in assay [7] was 101% and 95.8%; in [8], 87.5% and 86.9%; in assay [19] it was 96.2% and 106%; in assay [10], 101%; in assay [11] it was 86.4%; in [12] it was 90.3% and 105%. Also, the growth in [13] is 108% and 88%; in [14], 99% and 89.6%; in assay [15], 82% and 77.9%; in [16], 98.1% and 94.2%; in assay [17], 97.9% and 93.4%; in assay [18], 103% and 102%.

With `C[C@@]12CCCc3coc(c31)C(=O)c1cc3c(cc12)C(=O)C1=C(NCCS1(=O)=O)C3=O`, the growth in [1] is -31.5% (active); in [2], -13.3% (active); in [3], -30.4% (active); in assay [4], -13.1% (active); in assay [5], -28.3% (active); in [6] it was -89.3% (active). Further, the growth is -12.6% (active) in assay [7]; -23.9% (active) in [8]; 81.5% in assay [10]; -45.9% (active) in [11]; -51.7% (active) in assay [12]; -83.5% (active) in assay [13]. Further, the growth in assay [14] was -43.8% (active); in assay [15], -54.1% (active); in [16], -16.5% (active); in [17] it was -30.8% (active).
